# Counter-ions that a name gives are not always drawn. ± gives the standard deviation of the averaged measurements. Over roughly 1,300 compounds, “normalised cell viability” has its median near 1; the lowest 2% begin near 0.14. The full list was thinned out, with the lowest values kept by preference.
# System: V-C8 (BRCA2-deficient hamster cells)
# Assay: normalised cell viability (fraction of plate median); higher = more viable cells (less toxic)
# Conditions: 5 µM
# Procedure, shortened: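 Hamster V-C8 cells lacking BRCA2 and V-C8 cells with BRCA2 restored were seeded in 96-well plates. Library drugs (10 mM DMSO stocks) were added 24 h later at 5 μM in 100 μl medium, next to DMSO control wells, for 3 days (screen 1) or 6 days (screen 2). Cell viability was read by resazurin assay, median-plate normalised (modified robust per cent of sample), and triplicate wells were averaged.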
smiles,measurement,setting,value
CCN(CC)CCN[C@@H](C(=O)OCCC(C)C)c1ccccc1 [Camylofine chlorhydrate],normalised cell viability,treatment time: 3 days,1.07 ± 0.065
same,normalised cell viability,treatment time: 6 days,0.978 ± 0.027
O=C1c2c(O)cccc2Cc2cccc(O)c21 [Anthralin],normalised cell viability,treatment time: 3 days,1.03 ± 0.019
same,normalised cell viability,treatment time: 6 days,1.003 ± 0.0083
CN1CCCCC1CCN1c2ccccc2Sc2ccc([S+](C)[O-])cc21 (stereo unspecified) [Mesoridazine besylate],normalised cell viability,treatment time: 3 days,1.07 ± 0.07
same,normalised cell viability,treatment time: 6 days,1.07 ± 0.017
C#C[C@]1(O)CC[C@H]2[C@@H]3CCC4=CCCC[C@@H]4[C@H]3CC[C@@]21C [Lynestrenol],normalised cell viability,treatment time: 3 days,1.1 ± 0.046
same,normalised cell viability,treatment time: 6 days,1.12 ± 0.063
CCCCCNC(=N)N/N=C/c1c[nH]c2ccc(OC)cc12 [Tegaserod maleate],normalised cell viability,treatment time: 3 days,0.124 ± 0.011
same,normalised cell viability,treatment time: 6 days,0.164 ± 0.016
CCCNC(C)(C)COC(=O)c1ccccc1 [Meprylcaine hydrochloride],normalised cell viability,treatment time: 3 days,1 ± 0.042
same,normalised cell viability,treatment time: 6 days,1.25 ± 0.47
CN1C2CCCC1CC(NC(=O)c1nn(C)c3ccccc13)C2 (stereo unspecified) [Granisetron],normalised cell viability,treatment time: 3 days,0.973 ± 0.092
same,normalised cell viability,treatment time: 6 days,1.03 ± 0.051
O=C1c2c(O)ccc(O)c2C(=O)c2c(NCCNCCO)ccc(NCCNCCO)c21 [Mitoxantrone dihydrochloride],normalised cell viability,treatment time: 3 days,0.143 ± 0.0017
same,normalised cell viability,treatment time: 6 days,0.116 ± 0.011
N=C(NCCCCCCNC(=N)NC(=N)Nc1ccc(Cl)cc1)NC(=N)Nc1ccc(Cl)cc1 [Chlorhexidine],normalised cell viability,treatment time: 3 days,0.129 ± 0.0057
same,normalised cell viability,treatment time: 6 days,0.101 ± 0.0054
Clc1ccc(C(Cn2ccnc2)OCc2ccsc2Cl)c(Cl)c1 (stereo not drawn) [Tioconazole],normalised cell viability,treatment time: 3 days,0.97 ± 0.046
same,normalised cell viability,treatment time: 6 days,0.966 ± 0.059
CNCCC=C1c2ccccc2C=Cc2ccccc21 [Norcyclobenzaprine],normalised cell viability,treatment time: 3 days,0.959 ± 0.045
same,normalised cell viability,treatment time: 6 days,0.835 ± 0.035
Cn1c(=O)c2c(ncn2CCO)n(C)c1=O [Etofylline],normalised cell viability,treatment time: 3 days,1.03 ± 0.052
same,normalised cell viability,treatment time: 6 days,0.996 ± 0.039
Cc1cc(-n2c(=O)[nH]c(=O)n(C)c2=O)ccc1Oc1ccc(SC(F)(F)F)cc1 [Toltrazuril],normalised cell viability,treatment time: 3 days,1.07 ± 0.044
same,normalised cell viability,treatment time: 6 days,1 ± 0.073
N=C(N)NC(=N)NCCc1ccccc1 [Phenformin hydrochloride],normalised cell viability,treatment time: 3 days,0.955 ± 0.035
same,normalised cell viability,treatment time: 6 days,0.96 ± 0.052
CC(CCc1ccc(O)cc1)NCCc1ccc(O)c(O)c1 (stereo unspecified) [Dobutamine hydrochloride],normalised cell viability,treatment time: 3 days,1.01 ± 0.031
same,normalised cell viability,treatment time: 6 days,0.976 ± 0.027
O=C1NCCN1CCN1CCC(c2cn(-c3ccc(F)cc3)c3ccc(Cl)cc23)CC1 [Sertindole],normalised cell viability,treatment time: 3 days,0.385 ± 0.019
same,normalised cell viability,treatment time: 6 days,0.591 ± 0.069
CC/C(=C(\c1ccccc1)c1ccc(OCCN(C)C)cc1)c1ccccc1 [Tamoxifen citrate],normalised cell viability,treatment time: 3 days,0.837 ± 0.019
same,normalised cell viability,treatment time: 6 days,0.767 ± 0.035
Nc1ccc(O)c(C(=O)O)c1 [Mesalamine],normalised cell viability,treatment time: 3 days,1.09 ± 0.028
same,normalised cell viability,treatment time: 6 days,1.14 ± 0.27
Cc1cc2cc3c(C)cc(=O)oc3c(C)c2o1 [Trioxsalen],normalised cell viability,treatment time: 3 days,1.04 ± 0.047
same,normalised cell viability,treatment time: 6 days,1.07 ± 0.027
CN[C@@H]1[C@@H](O[C@H]2O[C@H](CO)[C@@H](N)[C@H](O)[C@H]2O)OC2C[C@@H](N)[C@@H](O[C@H]3[C@H](O)[C@@H](O)[C@H](N)C[C@@H]3N)OC2[C@@H]1O (stereo partly specified) [Apramycin],normalised cell viability,treatment time: 3 days,0.995 ± 0.057
same,normalised cell viability,treatment time: 6 days,1.03 ± 0.019
O=C(O)[C@H]1/C(=C/CO)O[C@@H]2CC(=O)N21 [Potassium clavulanate],normalised cell viability,treatment time: 3 days,1 ± 0.03
same,normalised cell viability,treatment time: 6 days,0.984 ± 0.039
Cc1ccccc1N1C(=O)c2cc(S(N)(=O)=O)c(Cl)cc2NC1C (stereo unspecified) [Metolazone],normalised cell viability,treatment time: 3 days,1.11 ± 0.073
same,normalised cell viability,treatment time: 6 days,1.06 ± 0.07
CC[N+](CC)(CC(=O)Nc1c(C)cccc1C)Cc1ccccc1 [Denatonium benzoate],normalised cell viability,treatment time: 3 days,1.01 ± 0.031
same,normalised cell viability,treatment time: 6 days,1.07 ± 0.019
CN(C)CCOc1ccc(/C(=C(/CCCl)c2ccccc2)c2ccccc2)cc1 [Toremifene],normalised cell viability,treatment time: 3 days,0.716 ± 0.067
same,normalised cell viability,treatment time: 6 days,0.875 ± 0.052
NC(=O)c1cnccn1 [Pyrazinamide],normalised cell viability,treatment time: 3 days,1.12 ± 0.057
same,normalised cell viability,treatment time: 6 days,1.05 ± 0.071
"O=C1c2cccc(O)c2C(=O)c2c(O)cccc21 [1,8-Dihydroxyanthraquinone]",normalised cell viability,treatment time: 3 days,0.838 ± 0.065
same,normalised cell viability,treatment time: 6 days,0.78 ± 0.021
C[n+]1ccccc1/C=N/O [Pralidoxime chloride],normalised cell viability,treatment time: 3 days,1.03 ± 0.029
same,normalised cell viability,treatment time: 6 days,1.02 ± 0.06
CCCCC(CC)CNC(=N)NC(=N)NCCCCCCNC(=N)NC(=N)NCC(CC)CCCC (stereo unspecified) [Alexidine dihydrochloride],normalised cell viability,treatment time: 3 days,0.124 ± 0.0044
same,normalised cell viability,treatment time: 6 days,0.132 ± 0.0043
c1ccc2c(c1)CCCc1cc(NCCN3CCOCC3)nnc1-2,normalised cell viability,treatment time: 3 days,0.351 ± 0.016
same,normalised cell viability,treatment time: 6 days,0.496 ± 0.056
Clc1ccccc1CN1CCc2sccc2C1 [Ticlopidine hydrochloride],normalised cell viability,treatment time: 3 days,1.1 ± 0.032
same,normalised cell viability,treatment time: 6 days,1.08 ± 0.064
CC(=O)N(O)CCCCCNC(=O)CCC(=O)N(O)CCCCCNC(=O)CCC(=O)N(O)CCCCCN [Deferoxamine mesylate],normalised cell viability,treatment time: 3 days,0.305 ± 0.021
same,normalised cell viability,treatment time: 6 days,0.198 ± 0.011
Cc1cn([C@H]2C=C[C@@H](CO)O2)c(=O)[nH]c1=O [Stavudine],normalised cell viability,treatment time: 3 days,1.05 ± 0.077
same,normalised cell viability,treatment time: 6 days,1.23 ± 0.35
NC1CCN(c2nc3c(cc2F)c(=O)c(C(=O)O)cn3-c2ccc(F)cc2F)C1 (stereo unspecified) [Tosufloxacin hydrochloride],normalised cell viability,treatment time: 3 days,1.01 ± 0.048
same,normalised cell viability,treatment time: 6 days,1.08 ± 0.024
